Bioassay records as filed in PubChem.
KB-V1 cytotox: KB-V1 MDR subline cytotoxicity; KB-V1 MDR cells viability, CellTiter-Glo, 72 h; Potency, µM (highest dose often 46.1 µM), actives largely listed as cytotoxic; 3.4% of 400,000 active; AID 1347076; also: nearly all actives have a fitted effect of over 60% in size
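Readout: CellTiter-Glo luminescence, 10 min after addition. Cells: KB-V1 MDR subline, 72 h at 37 degrees C with compound. Analysis: corrected, normalized data fitted to concentration-effect curves.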
HT1080 IDH1KD tx: kills HT-1080 cells with IDH1 knockdown; HT-1080 IDH1 knockdown viability, ATP luminescence, 48 h; Potency, µM (top dose mostly 46.1 µM), for inactives: at the highest dose activity, negative = toxicity, most hits filed as cytotoxic; 2% of 360,000 active; AID 686971;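 also: 0% = DMSO wells and -100% = cell-free medium wells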
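Viability of IDH1-knockdown HT-1080 fibrosarcoma cells was assessed by CellTiter-Glo after 48 h at 37 °C with titrated compound; concentration-effect curves were classified by fit quality and response size.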
HT1080NT lethal: kills 2HG-producing HT-1080-NT fibrosarcoma cells; HT-1080-NT fibrosarcoma viability, CellTiter-Glo ATP luminescence, 48 h; Potency, µM (highest dose often 46.1 µM), without a hit: at the top dose activity, negative = less viability, usual class: cytotoxic; 1.6% of 360,000 active;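 also: NT is the 2HG producing partner of a matched IDH1 knockdown line; 0% = DMSO-treated cells and -100% = media-only wells without cells; nearly all actives have a fitted effect of over 55% in size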
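Fibrosarcoma NT cells, 750 per well in 5% FBS RPMI, were exposed to compound for 48 hours. Viability: CellTiter-Glo luminescence.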
TDP1 cell CPT: DT40-hTDP1 cell growth loss with CPT; 12% of 420,000 active; Potency, µM (series often up to 46.2 µM), without a hit: top-dose activity change, negative = growth inhibition, usual class: inhibitors; chicken DT40 Tdp1-/-;hTDP1 cells + 20 nM CPT, ATP luminescence, 48 h; also: nearly all actives have a fitted effect of over 55% in size
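Chicken DT40 Tdp1-/- cells complemented with human TDP1, 400 cells/well, exposed to compounds plus 20 nM camptothecin for at least 48 h at 37 C; viability read as ATP content by CellTiter-Glo luminescence.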
DT40 TDP1 no CPT: qHTS for Inhibitors of human tyrosyl-DNA phosphodiesterase 1 (TDP1): qHTS in cells in absence of CPT | AID 686978, 2013 | Potency, µM (titrated, usually from 46.2 µM), for the others: top-dose activity change, negative = growth inhibition, most hits filed as inhibitors | 15% of 420,000 active | DT40 Tdp1-/- hTDP1 cells, no CPT, ATP luminescence, 48 h; also: nearly all actives have a fitted effect of over 55% in size
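Seeded 400 DT40-hTDP1 cells/well (vehicle DMSO, no 20 nM CPT); pinned compounds; ≥48 hr at 37 °C; CellTiter-Glo luminescence as viability measure.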
KB-3-1 cytotox: KB-3-1 parental cell cytotoxicity; Potency, µM (top dose mostly 46.1 µM), most hits filed as cytotoxic; 1.4% of 400,000 active; AID 1347075; KB-3-1 viability, CellTiter-Glo ATP luminescence, 72 h; also: nearly all actives have a fitted effect of over 60% in size
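Parental KB-3-1 adenocarcinoma cells in phenol-red-free DMEM with 10% FBS were pin-treated with compounds at several concentrations, incubated 72 h at 37 °C, and viability read by CellTiter-Glo luminescence; concentration-effect curves were fitted after normalization.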
Numbers without * were called inactive; [ ] = remark or other dose. In the library only some 19% were active in any assay of this set; here they are far more common. Calls follow the shape of the dose curve; as a rule, active = well fitted curve in the direction sought with a large enough effect; inconclusive = small, poorly fitted or top-dose-only effect, or another doubt; inactive = no such curve, though single readings can be large; an effect the other way counts as inactive or inconclusive. Unless noted, % is scaled to controls: 0 for no effect and ±100 for the full control effect; potency is read from the fitted curve at half-maximal effect.

How did O=[N+]([O-])c1ccc(S(=O)(=O)Nc2ccc(S(=O)(=O)N3CCCC3)cc2)cc1 do in these assays?
KB-V1 cytotox: inactive; HT1080 IDH1KD tx: -8%; HT1080NT lethal: -4%; TDP1 cell CPT: -22%; DT40 TDP1 no CPT: -9%; KB-3-1 cytotox: inactive

How did O=C(CCSc1nc(-c2ccc3c(c2)OCO3)cc(C(F)(F)F)n1)NCc1ccccc1 do in these assays?
KB-V1 cytotox: inactive; HT1080 IDH1KD tx: inconclusive; HT1080NT lethal: -12%; TDP1 cell CPT: inconclusive; DT40 TDP1 no CPT: 15µM*; KB-3-1 cytotox: inactive

What do the screens show for `O=C(O)c1ccccc1C(=O)Nc1ccc(S(=O)(=O)Nc2ccc(F)cc2)cc1`?
KB-V1 cytotox: inactive; HT1080 IDH1KD tx: 0%; HT1080NT lethal: 4%; TDP1 cell CPT: 2%; DT40 TDP1 no CPT: -14%; KB-3-1 cytotox: inactive

What do the screens show for `COc1ccc(NC(=O)c2nc(-c3ccc(C)cc3)n3c2CCCCC3)c(OC)c1`?
KB-V1 cytotox: inactive; TDP1 cell CPT: 6%; DT40 TDP1 no CPT: -20%; KB-3-1 cytotox: inactive

Results for Cc1cccc(C)c1NC(=O)C(c1ccccc1)N1CCC(Cc2ccccc2)CC1 (stereo not given) ?
KB-V1 cytotox: inactive; HT1080 IDH1KD tx: 8%; HT1080NT lethal: 23%; TDP1 cell CPT: 9.2µM*; DT40 TDP1 no CPT: 9.2µM*; KB-3-1 cytotox: inactive

Results for O=C(c1ccccc1)c1cc[n+]([O-])cc1 ?
KB-V1 cytotox: inactive; HT1080 IDH1KD tx: -6%; HT1080NT lethal: -6%; TDP1 cell CPT: -1%; DT40 TDP1 no CPT: -5%; KB-3-1 cytotox: inactive

What do the screens show for `Cc1noc(C)c1-c1ccc(C(=O)NCC2CC2)c2occc12`?
KB-V1 cytotox: inconclusive; HT1080 IDH1KD tx: 0%; HT1080NT lethal: 0%; TDP1 cell CPT: inconclusive; DT40 TDP1 no CPT: inconclusive; KB-3-1 cytotox: inactive

How did Cc1cc(Cl)ccc1NS(=O)(=O)c1ccc2c(c1)CCN2S(C)(=O)=O do in these assays?
KB-V1 cytotox: inactive; TDP1 cell CPT: inconclusive; DT40 TDP1 no CPT: 21µM*; KB-3-1 cytotox: inactive

What do the screens show for `COc1ccc(N=C/C=C2\C=C(c3ccccc3)OC(C)(C)O2)cc1`?
KB-V1 cytotox: inactive; HT1080 IDH1KD tx: -23%; HT1080NT lethal: -3%; TDP1 cell CPT: 16µM*; DT40 TDP1 no CPT: inconclusive; KB-3-1 cytotox: inactive

Results for CCOc1ccc(NS(=O)(=O)c2cc(Br)cc3c2N(C(=O)C2CC2)CC3)cc1 ?
KB-V1 cytotox: inactive; TDP1 cell CPT: inconclusive; DT40 TDP1 no CPT: inconclusive; KB-3-1 cytotox: inactive

How did Cc1nnc(NCCc2ccccc2)c2ccccc12 do in these assays?
KB-V1 cytotox: inactive; HT1080 IDH1KD tx: -12%; HT1080NT lethal: -3%; TDP1 cell CPT: inconclusive; DT40 TDP1 no CPT: 23µM*; KB-3-1 cytotox: inactive

What do the screens show for `Cc1ccc(OCC(=O)NC2CCCC(C)C2C)c([N+](=O)[O-])n1` (stereo not given)?
KB-V1 cytotox: inactive; HT1080 IDH1KD tx: -1%; HT1080NT lethal: 0%; TDP1 cell CPT: inconclusive; DT40 TDP1 no CPT: -9%; KB-3-1 cytotox: inactive

How did Oc1ccc(/C=N/N=C/c2ccc(O)c(O)c2)cc1O do in these assays?
KB-V1 cytotox: inactive; HT1080 IDH1KD tx: -16%; HT1080NT lethal: inconclusive; TDP1 cell CPT: inconclusive; DT40 TDP1 no CPT: 18µM*; KB-3-1 cytotox: inactive

What do the screens show for `COCCNc1nnc(SCC(=O)Nc2nnc(-c3ccccc3)o2)s1`?
KB-V1 cytotox: inactive; HT1080 IDH1KD tx: 1%; HT1080NT lethal: 0%; TDP1 cell CPT: -2%; DT40 TDP1 no CPT: 12%; KB-3-1 cytotox: inactive

Results for CC(C)Oc1ccc(CNC(=O)C2CCN(C(=O)N3CC(C)Oc4ccccc43)CC2)cc1 (stereo not given) ?
KB-V1 cytotox: inactive; TDP1 cell CPT: inconclusive; DT40 TDP1 no CPT: inconclusive; KB-3-1 cytotox: inactive

What do the screens show for `O=C(c1csnn1)N1CCC2(CCN(Cc3cc(C(F)(F)F)cc(C(F)(F)F)c3)CC2)CC1`?
TDP1 cell CPT: inconclusive; DT40 TDP1 no CPT: 23µM*

How did CCC1CCC(N2CCN(c3cccc(OC)c3)CC2)CC1 (stereo not given) do in these assays?
KB-V1 cytotox: inactive; HT1080 IDH1KD tx: -4%; HT1080NT lethal: 4%; TDP1 cell CPT: 8%; DT40 TDP1 no CPT: 3%; KB-3-1 cytotox: inactive

How did COc1ccc(-c2ccc(SCC(=O)c3ccccc3)nn2)cc1OC do in these assays?
KB-V1 cytotox: inconclusive; HT1080 IDH1KD tx: -24%; HT1080NT lethal: 0%; TDP1 cell CPT: inconclusive; DT40 TDP1 no CPT: 13µM*; KB-3-1 cytotox: inactive

Results for CCc1ccccc1NC(=O)CN1C(=O)COc2ccc(S(=O)(=O)N3CCCCCC3)cc21 ?
TDP1 cell CPT: -14%; DT40 TDP1 no CPT: inconclusive

Results for O=C(C[N+]12CCCc3cccc(c31)CCC2)c1ccc(Cl)c2ccccc12 ?
KB-V1 cytotox: inactive; TDP1 cell CPT: -9%; DT40 TDP1 no CPT: -2%; KB-3-1 cytotox: inactive

What do the screens show for `Cc1cc(/C=C(/C#N)c2nc3ccccc3[nH]2)c(C)n1-c1cccc([N+](=O)[O-])c1`?
KB-V1 cytotox: inconclusive; HT1080 IDH1KD tx: -11%; HT1080NT lethal: -13%; TDP1 cell CPT: 16µM*; DT40 TDP1 no CPT: 13µM*; KB-3-1 cytotox: inconclusive

How did CCn1nc(C)c2c(-c3ccccc3)cc(=O)n(C(C)C(=O)NCc3ccc(C)cc3)c21 (stereo not given) do in these assays?
KB-V1 cytotox: inactive; TDP1 cell CPT: 18µM*; DT40 TDP1 no CPT: inconclusive; KB-3-1 cytotox: inactive

How did c1ccc2nc3c(cc2c1)CCCCC3 do in these assays?
KB-V1 cytotox: inactive; HT1080 IDH1KD tx: 2%; HT1080NT lethal: 2%; TDP1 cell CPT: 18µM*; DT40 TDP1 no CPT: 13µM*; KB-3-1 cytotox: inactive

Results for CCSc1nnc(-c2cccc(S(=O)(=O)N(C)C)c2)n1-c1cc(OC)ccc1OC ?
KB-V1 cytotox: inactive; HT1080 IDH1KD tx: 12%; HT1080NT lethal: 9%; TDP1 cell CPT: 14µM*; DT40 TDP1 no CPT: inconclusive; KB-3-1 cytotox: inactive
